A short description of test [1]: qHTS for Inhibitors of the Functional Ribonucleoprotein Complex (vRNP) of Lassa (LASV) Arenavirus: LASV Primary Screen - GLuc reporter signal (AID 1347082; calls by dose curve; tested in HEK293 reporter line; also: nearly all actives have a fitted effect of over 60% in size). For orientation: In qHTS, concentration-response curves come from the screen itself.
Test [2] is described as follows: qHTS for Inhibitors of the Functional Ribonucleoprotein Complex (vRNP) of Lassa (LASV) Arenavirus: Viability assay - alamar blue signal for LASV Primary Screen (AID 1347083; calls by dose curve; tested in HEK293 reporter line; also: nearly all actives have a fitted effect of over 80% in size).
Test [3] is described as follows: qHTS for Inhibitors of the Functional Ribonucleoprotein Complex (vRNP) of Lymphocytic Choriomeningitis Arenaviruses (LCMV): Viability assay - alamar blue signal for LCMV Primary Screen (AID 1347085; calls by dose curve; tested in HEK293 reporter line; also: nearly all actives have a fitted effect of over 80% in size).
Test [4] addresses Nucleoprotein (Lymphocytic choriomeningitis virus (strain Armstrong)) (UniProt P09992). Nature of the test: qHTS for Inhibitors of the Functional Ribonucleoprotein Complex (vRNP) of Lymphocytic Choriomeningitis Arenaviruses (LCMV): LCMV Primary Screen - GLuc reporter signal (AID 1347086). Also: nearly all actives have a fitted effect of over 70% in size.

Structures are written as SMILES. Results filed as inconclusive are left out. A number with no mark means an inactive call. The source made the active and inactive calls. Unless noted, calls follow the shape of the full dose curve.
Potency is read from the fitted curve at half-maximal effect.

Nucleoprotein (Lymphocytic choriomeningitis virus (strain Armstrong)), sequence (P09992 whole entry, looked up): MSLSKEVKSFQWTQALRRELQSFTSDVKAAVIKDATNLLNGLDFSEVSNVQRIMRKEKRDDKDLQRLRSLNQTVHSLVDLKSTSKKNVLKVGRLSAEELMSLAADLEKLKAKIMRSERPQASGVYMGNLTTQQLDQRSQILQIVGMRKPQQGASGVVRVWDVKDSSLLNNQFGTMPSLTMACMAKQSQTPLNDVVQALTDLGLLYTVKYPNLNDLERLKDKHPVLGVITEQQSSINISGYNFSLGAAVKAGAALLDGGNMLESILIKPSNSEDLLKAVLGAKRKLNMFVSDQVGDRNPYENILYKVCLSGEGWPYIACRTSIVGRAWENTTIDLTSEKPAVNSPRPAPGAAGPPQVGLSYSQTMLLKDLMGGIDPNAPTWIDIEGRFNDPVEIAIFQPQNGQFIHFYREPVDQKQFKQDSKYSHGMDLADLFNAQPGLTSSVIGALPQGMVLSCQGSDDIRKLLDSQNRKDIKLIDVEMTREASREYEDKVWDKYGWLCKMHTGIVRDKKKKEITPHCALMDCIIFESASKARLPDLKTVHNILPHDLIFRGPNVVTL

`CC(=O)C1CCC2(O)C3CCC4=CC(=O)CCC4(C)C3CCC12C` (configuration not stated): the Potency entry in test [1], in test [2], in test [3] and in test [4] was “inactive” in each case.

`Cc1cc(-c2nnc3n2CCCCC3)c(C)n1-c1ccccc1`: the Potency entry in test [1], in test [2], in test [3] and in test [4] was “inactive” throughout.

As to `COc1ccc(-c2cc(=O)c3ccc(O)cc3o2)cc1`, the Potency result in test [1], in test [2], in test [3] and in test [4] was “inactive” throughout.

For the compound `CC(C)=C[C@H]1C[C@H](C)[C@H]2CC[C@H](C)c3c(O[C@@H]4OC[C@@H](O)[C@H](O)C4O)c(O)c(C)c1c32` (some centres not stated), the Potency result in test [1], in test [2], in test [3] and in test [4] was “inactive” each time.

As to `Nc1oc2ccccc2c1C(=O)Cc1ccccc1O[C@@H]1O[C@H](CO)[C@@H](O)[C@H](O)[C@H]1O`, the Potency entry in test [1], in test [2], in test [3] and in test [4] was “inactive” each time.

Turning to `O=c1ccc2cc3ccoc3cc2o1`, the Potency entry in test [1], in test [2], in test [3] and in test [4] was “inactive” each time.

`CC(=O)O[C@@H]1CC2C(C)(C)C(=O)C=C[C@]2(C)C2CC[C@]3(C)C(=CC[C@H]3C3CO[C@@H](C(C)(C)O)[C@H](O)C3)[C@@]21C` (some centres not stated): the Potency result in test [1], in test [2], in test [3] and in test [4] was “inactive” throughout.

On to `C=C1C(=O)OC2C=C(C)CCC=C(C)CCC12` (configuration not stated), for which the Potency result in test [1], in test [2], in test [3] and in test [4] was “inactive” throughout.

For the compound `CN=CNc1ccc(C)cc1C`, the Potency result in test [1], in test [2], in test [3] and in test [4] was “inactive” throughout.

Take `Nc1ncnc2c1ncn2[C@H]1O[C@H](CO)[C@@H](O)[C@@H]1O`: the Potency entry in test [1], in test [2], in test [3] and in test [4] was “inactive” in each case.

Take `CN[C@H]1[C@@H](O[C@@H]2[C@H](O[C@@H]3[C@@H](O)[C@@H](O)[C@@H](N=C(N)N)[C@@H](O)[C@@H]3N=C(N)N)O[C@H](C)[C@@]2(O)C=O)O[C@@H](CO)[C@@H](O)[C@H]1O`: the Potency result in test [1], in test [2], in test [3] and in test [4] was “inactive” throughout.

For `OC[C@H]1O[C@@H](O[C@H]2[C@@H](O)[C@@](O)(CO)O[C@@H]2CO)[C@H](O)[C@@H](O)[C@@H]1O`, the Potency entry in test [1], in test [2], in test [3] and in test [4] was “inactive” in each case.

As for `COc1ccc(C=CC(=O)Nc2ccccc2C(=O)O)cc1OC`, the Potency entry in test [1], in test [2], in test [3] and in test [4] was “inactive” throughout.

Regarding `CC(=O)OCC(=O)[C@@]1(O)CC[C@H]2[C@@H]3CCC4=CC(=O)CC[C@]4(C)[C@@H]3C(=O)C[C@@]21C`, the Potency result in test [1], in test [2], in test [3] and in test [4] was “inactive” in each case.

For the compound `O=c1c(-c2ccc(O)cc2)coc2cc(OC3O[C@H](CO)[C@H](O)[C@H](O)[C@H]3O)cc(O)c12` (some centres not stated), the Potency in test [1] is 19.3 µM (active); in test [2], 17.2 µM (active); in test [3], 21.7 µM (active); in test [4] it was 19.3 µM (active).

As to `C[C@]12CCC3C(CC[C@H]4C[C@H](O)CC[C@]34C)C1C[C@H](O)[C@@H]2O` (some centres not stated), the Potency result in test [1], in test [2], in test [3] and in test [4] was “inactive” throughout.

`CC1(C)CCc2c([nH]c3ccccc3c2=O)O1`: the Potency result in test [1], in test [2], in test [3] and in test [4] was “inactive” each time.

As for `C=C(CC[C@@H](O)C(C)(C)O)[C@H]1CC[C@]2(C)[C@@H]1CCC1[C@@]3(C)CC[C@H](O)C(C)(C)C3CC[C@]12C` (some centres not stated), the Potency result in test [1], in test [2], in test [3] and in test [4] was “inactive” in each case.

For the compound `COc1cc2c(cc1OC)OC(C)(C)C=C2`, the Potency entry in test [1], in test [2], in test [3] and in test [4] was “inactive” each time.

Take `CC1=CC(=O)C2=C(C)C[C@@H]3OC(=O)[C@@H](C)[C@H]3C=C12`: the Potency entry in test [1], in test [2], in test [3] and in test [4] was “inactive” each time.

For `COC(=O)C1(Cc2ccc(O)cc2)OC(=O)C(O)=C1c1ccc(O)cc1` (configuration not stated), the Potency result in test [1], in test [2], in test [3] and in test [4] was “inactive” in each case.

Regarding `Cn1c2c(c(=O)c3ccccc31)C[C@@H](O)C(C)(C)O2`, the Potency entry in test [1], in test [2], in test [3] and in test [4] was “inactive” each time.

Turning to `CC1(C)C=Cc2c(ccc(C(=O)/C=C/c3ccccc3)c2O)O1`, the Potency entry in test [1], in test [2], in test [3] and in test [4] was “inactive” throughout.

Take `Cn1c(-c2ccccc2)cc(=O)c2ccccc21`: the Potency result in test [1], in test [2], in test [3] and in test [4] was “inactive” throughout.

`O=C(CNC(=O)c1ccccc1)c1ccccc1`: the Potency entry in test [1], in test [2], in test [3] and in test [4] was “inactive” throughout.

For `C[C@@H]1O[C@@H](O[C@H]2CC[C@@H](O[C@H]3[C@H](O)C[C@H](c4ccc5c(c4O)C(=O)C4=C(C5=O)[C@@]5(O)C(=O)C[C@](C)(O[C@H]6CC[C@H](O[C@H]7C=CC(=O)[C@H](C)O7)[C@H](C)O6)C[C@@]5(O)C=C4)O[C@@H]3C)O[C@H]2C)C=CC1=O`, the Potency entry in test [1], in test [2], in test [3] and in test [4] was “inactive” each time.

In the case of `COC(=O)C1=CO[C@@H](C)[C@@H]2CN3CC[C@@]4(C(=O)Nc5ccccc54)[C@@H]3C[C@H]12`, the Potency result in test [1], in test [2], in test [3] and in test [4] was “inactive” each time.

Take `COc1cccc(OC)c1`: the Potency result in test [1], in test [2], in test [3] and in test [4] was “inactive” in each case.

For `CCCCCCCCCOC(C)=O`, the Potency entry in test [1], in test [2], in test [3] and in test [4] was “inactive” in each case.

For the compound `C[C@]12CCC(=O)C=C1[C@@H]1CC1[C@H]1[C@H]3[C@@H]4C[C@H]4[C@@]4(CCC(=O)O4)[C@@]3(C)CC[C@H]12` (some centres not stated), the Potency entry in test [1], in test [2], in test [3] and in test [4] was “inactive” in each case.

Consider `C/C=C(/C)C(=O)O[C@@H]1c2cc3c(c4c2[C@@]2(CO4)C(=O)C(OC)=C(OC)C=C2C[C@@H](C)[C@H]1C)OCO3`, for which the Potency result in test [1], in test [2], in test [3] and in test [4] was “inactive” throughout.

Turning to `NCc1ccccc1`, the Potency result in test [1], in test [2], in test [3] and in test [4] was “inactive” in each case.

In the case of `CC1(C)C[C@H]2C3=CCC4[C@@]5(C)CC[C@H](O)[C@](C)(CO)C5CC[C@@]4(C)[C@]3(C)C[C@H]3O[C@@H]1[C@H](O)[C@]32CO` (some centres not stated), the Potency result in test [1], in test [2], in test [3] and in test [4] was “inactive” in each case.

The values above are taken from PubChem BioAssay (NCATS).
